ALDH1A1 block: qHTS Assay for Inhibitors of Aldehyde Dehydrogenase 1 (ALDH1A1); Purified ALDH1A1, NADH fluorescence, propionaldehyde substrate; Aldehyde dehydrogenase 1A1 (Homo sapiens), P00352; Potency, µM (titrated, usually from 75.3 µM), for inactives: at the top dose activity, negative = inhibition, usual class: inhibitors; 220,000 compounds, 7.3% hits;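 also: potency is read from the fitted curve at half-maximal effect; plate controls were no enzyme wells and a reference inhibitor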
PNC inhibitor: High Content Assay for Compounds that inhibit the Assembly of the Perinucleolar Compartment. 140,000 compounds, 3.1% hits. activity change (PNC), negative = inhibition, % at 10 µM. PC3M PTB-GFP, PNC prevalence imaging, 16 h; stronger effect = lower value;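 active = readout at or below -70, meaning at least 70% loss of cells showing the perinucleolar compartment, a nuclear body marking cancer cells; inconclusive = readout between -30 and a set limit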;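 also: plate controls were DMSO wells for no effect and camptothecin positive control wells for full effect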
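Compounds are pinned in duplicate onto adhered PC3M cells stably expressing GFP-tagged PTB and incubated 16 h at 37 C. Cells are then fixed, nuclei stained with Hoechst, and PNC-positive cells counted.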
Lamin A splicing: qHTS Assay for Modulators of Lamin A Splicing; Potency, µM (series often up to 46.1 µM), without a hit: at the highest dose ratio change, negative = inhibition, actives largely listed as inhibitors; AID 1487, 2009; 200,000 compounds, 0.01% hits; HeLa LMNA splicing GFP/RFP minigene ratio, 48 h; active = well fitted inhibition curve with a large enough effect in the signal ratio, with a control signal flat, not every such curve was filed as active; inconclusive = small, poorly fitted or top-dose-only effect, or effect the other way, or a change in a side signal; the % refers to the signal ratio; also: potency is read from the fitted curve at half-maximal effect
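S3 HeLa cells stably expressing lamin A-EGFP splicing minigene plus DsRed2, 600 cells/well, 48 h compound exposure at 37C. Laser-scanning cytometry; analysed as GFP (500-530 nm)/RFP (575-640 nm) total intensity ratio; 0.5% DMSO vehicle.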
KinaseGlo FLuc: Counterscreen for Luciferase (Kinase-Glo TM) Inhibition; Kinase-Glo luciferase, ATP luminescence, 8 min; Potency, µM (top dose mostly 38.3 µM), for inactives: at the highest dose activity change, negative = inhibition, usual class: inhibitors; 200,000 compounds, 0.28% hits; AID 1379, 2008; active = well fitted inhibition curve with a large enough effect; inconclusive = small, poorly fitted or top-dose-only effect; also: potency is read from the fitted curve at half-maximal effect; nearly all actives have a fitted effect of over 60% in size
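Luminescence was the read-out, taken after 8-minute incubation at ambient temperature. Luciferase turned over luciferin with 10 uM ATP in imidazole pH 7.2 buffer containing KCl, MgCl2, Tween 20 and BSA.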
HPGD block: qHTS Assay for Inhibitors of HPGD (15-Hydroxyprostaglandin Dehydrogenase); 15-hydroxyprostaglandin dehydrogenase [NAD(+)] (Homo sapiens), P15428; purified HPGD, NADH fluorescence kinetic, PGE2 substrate; Potency, µM, for the others: top-dose activity change, negative = inhibition, actives largely listed as inhibitors; 150,000 compounds, 4.3% hits; AID 894, 2007; also: potency is read from the fitted curve at half-maximal effect
Target sequence (P15428 whole entry, looked up): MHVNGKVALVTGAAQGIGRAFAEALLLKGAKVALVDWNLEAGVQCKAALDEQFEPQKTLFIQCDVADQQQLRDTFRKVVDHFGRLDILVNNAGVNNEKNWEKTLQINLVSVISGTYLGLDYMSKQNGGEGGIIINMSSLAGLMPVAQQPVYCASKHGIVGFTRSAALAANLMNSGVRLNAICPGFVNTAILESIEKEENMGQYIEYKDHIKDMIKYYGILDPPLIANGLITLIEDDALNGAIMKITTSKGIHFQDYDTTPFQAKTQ
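NADH formation kinetics: reaction with 30 uM PGE2 and 1 mM NAD+ (final), 20 nM enzyme, Tris-HCl pH 8 with Tween 20, after 15 min compound preincubation at room temperature. Fluorescence change, last versus first of five reads.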
The depositor's hits bear a star; [ ] = another dose, or the depositor's remark. Rows were chosen to be rich in hits. Some 10% of all compounds tested hit in one or more screens of this group. Unless noted, calls follow the shape of the dose curve; as a rule, active = well fitted inhibition curve with a large enough effect (not every such curve was filed as active); inconclusive = small, poorly fitted or top-dose-only effect, or another doubt; inactive = no such curve, though single readings can be large or run the other way. Unless noted, % is scaled to controls: 0 for no effect and ±100 for the full control effect.

CCN=C1SC(CC(=O)NCCc2ccc(OC)cc2)C(=O)N1CC (stereo not drawn) was read as ALDH1A1 block -4%, PNC inhibitor 8, Lamin A splicing -3%, KinaseGlo FLuc -5% and HPGD block -15%.
`CCCn1ccc2c(OCC(=O)Nc3ccc(C(F)(F)F)cc3)cccc2c1=O` gave Lamin A splicing 12%[46 µM].
O=c1c(-c2ccc(Cl)cc2)nc2cncnc2n1Cc1ccccc1Cl was read as ALDH1A1 block -16%, KinaseGlo FLuc 1% and HPGD block -11%.
COc1ccccc1C1CN(c2ccc(F)cc2F)N=C1c1cccs1 (stereo not drawn) was read as ALDH1A1 block inconclusive, PNC inhibitor -94*, Lamin A splicing -11%, KinaseGlo FLuc 2% and HPGD block inconclusive.
Screening O=C(NC1CCCC1)c1ccc2c(=O)n(Cc3ccccc3)c(SCc3cccc([N+](=O)[O-])c3)nc2c1 returned Lamin A splicing 10%[46 µM].
For CCCCN1C(=O)/C(=c2\sc3nc(=O)c(-c4ccccc4)nn3c2=O)c2ccccc21 the results were ALDH1A1 block 4.5µM*, PNC inhibitor 20, Lamin A splicing 4%, KinaseGlo FLuc -4% and HPGD block 25µM*.
Screening NS(=O)(=O)c1ccc(Cl)c(S(N)(=O)=O)c1 returned Lamin A splicing 3%.
Screening O=C(CSc1nnc(-c2ccc(O)cc2)n1Cc1ccco1)c1cccs1 returned ALDH1A1 block 14µM*, PNC inhibitor -24, Lamin A splicing -8%, KinaseGlo FLuc -3% and HPGD block inconclusive.
For Cc1cccc(NS(=O)(=O)c2cc(C(=O)NCCC3=CCCCC3)ccc2Cl)c1 the results were ALDH1A1 block -7%, PNC inhibitor -2, Lamin A splicing 6%, KinaseGlo FLuc -1% and HPGD block -10%.
COc1ccc2[nH]cc(CCNc3ncnc4ccc(-c5ccccc5OC)cc34)c2c1 was read as ALDH1A1 block 5% and Lamin A splicing inconclusive.
`Cc1ccc(C2CC(c3cccs3)=NN2C(=O)CSC2=NN3CCCC(=O)N=C3S2)cc1` (stereo not drawn) gave ALDH1A1 block 28µM*, PNC inhibitor -21, Lamin A splicing inconclusive, KinaseGlo FLuc 2% and HPGD block -27%.
CC(NC(=O)C1CCCCC1)C(=O)NC1=NCCS1 (stereo not drawn) was read as ALDH1A1 block -9%, PNC inhibitor -112*, Lamin A splicing 1%, KinaseGlo FLuc -2% and HPGD block -14%.
Cc1cccc([N+](=O)[O-])c1C was read as ALDH1A1 block -5% and HPGD block -2%.
`COc1ccc(N2CCN(CCCNC(=O)c3sc4ncccc4c3-n3cccc3)CC2)cc1` gave Lamin A splicing -22%[46 µM].
For O=C(NCc1cc(F)cc2c1OCCO2)[C@H]1C[C@@H]1[C@H](NP(=O)(c1ccccc1)c1ccccc1)c1ccccc1 the results were ALDH1A1 block -14%, KinaseGlo FLuc -4% and HPGD block -19%.
For CO[C@@H](CCOCc1ccccc1)C[C@H]1O[C@H](C(=O)OC(C)C)C=C[C@@H]1C the results were ALDH1A1 block -3%, KinaseGlo FLuc -3% and HPGD block -10%.
COc1ccc(CCNS(=O)(=O)c2ccc(F)c(C(=O)Nc3ccc(Cl)cc3)c2)cc1OC was read as Lamin A splicing -25%[46 µM].
Screening COc1cc(/C=C2\SC(c3ccc(C)cc3)=NC2=O)ccc1O returned ALDH1A1 block inconclusive, PNC inhibitor -95*, Lamin A splicing -17%, KinaseGlo FLuc 2% and HPGD block inconclusive.
For CN(C)/C=C/C(=O)c1cccc(Cl)c1 the results were ALDH1A1 block inconclusive, PNC inhibitor -1, Lamin A splicing -15%, KinaseGlo FLuc -2% and HPGD block 25µM*.
O=C(Nc1cccc(F)c1)N1CCCC2(CCN(C(=O)c3cnccn3)CC2)C1 was read as ALDH1A1 block inconclusive, KinaseGlo FLuc 0% and HPGD block -9%.
`CC/C(=C\C1CCCCC1)C(NP(=O)(c1ccccc1)c1ccccc1)c1ccccc1` (stereo not drawn) gave ALDH1A1 block inconclusive, PNC inhibitor -90*, Lamin A splicing inconclusive, KinaseGlo FLuc -7% and HPGD block -7%.
COc1ccc(OC)c(-c2noc(N3CCN(c4ccc(Cl)cc4)CC3)n2)c1 was read as Lamin A splicing -13%[46 µM].
Screening CSCCC(NC(=O)c1ccccc1)C(=O)NC1CCCC1 (stereo not drawn) returned ALDH1A1 block 0%, PNC inhibitor -84*, Lamin A splicing 1%, KinaseGlo FLuc -1% and HPGD block -6%.
`C1CCC2(CC1)C1=C(CCCC1)Nc1nnnn12` gave ALDH1A1 block 28µM*, PNC inhibitor inconclusive, Lamin A splicing 9%, KinaseGlo FLuc -2% and HPGD block 2%.
CC(C)N1C(=O)S/C(=C/c2ccc3c(c2)n(C)c(=O)n3C)C1=O was read as ALDH1A1 block 8.9µM*, PNC inhibitor 85, Lamin A splicing inconclusive, KinaseGlo FLuc -4% and HPGD block inconclusive.
For Cc1ccc(/C=C2/SC(=O)NC2=S)o1 the results were ALDH1A1 block 14µM* and KinaseGlo FLuc -2%.
Screening COc1cc(NC(=O)Cn2ncc(Cl)c(Cl)c2=O)c(C)cc1[N+](=O)[O-] returned ALDH1A1 block 2µM*, Lamin A splicing inconclusive and KinaseGlo FLuc -2%.
Screening Cc1nc(N)nc2ccccc12 returned ALDH1A1 block inconclusive, KinaseGlo FLuc -7%[7.66 µM] and HPGD block inconclusive.
`CN1CCN(c2nc(-c3ccc(Br)cc3)nnc2-c2ccccc2)CC1` gave ALDH1A1 block 22µM*, PNC inhibitor 10, Lamin A splicing inconclusive, KinaseGlo FLuc -2% and HPGD block -12%.
`COCCn1c(=O)c(-c2ccc(F)cc2)nc2cnc(OC)nc21` gave ALDH1A1 block inconclusive and Lamin A splicing 0%.
COc1cccc(C(=O)NCC2CCCO2)c1 (stereo not drawn) was read as ALDH1A1 block 1%, PNC inhibitor 24, Lamin A splicing -6%, KinaseGlo FLuc -3% and HPGD block 8.9µM*.

Source: PubChem (National Center for Advancing Translational Sciences (NCATS))
